Results as given in ChEMBL document CHEMBL3988442, “University of Dundee, Small-Polar-MMV Screening Library” (2021).
Screen size: about 69,000 compounds; about 1,000 (1.4%) showed an effect of 50% or more. The full list was thinned out, with strong results kept by preference.

Tested on: Leishmania donovani
Experiment: Leishmania intramacrophage assay
Type: functional, organism-based
Design: scale not given: in the data most compounds retested in dose-response had high values

COc1ccc2nnc(C(=O)NC3CCCC3)nc2c1
Percent Effect (30.3 µM, […]): 8.289%

CCCS(=O)(=O)N1CCC2(CC1)CN(c1ccccn1)CCO2.O=C(O)C(F)(F)F
Percent Effect (30 µM, 30.03 µM): 10.12%

CS(=O)(=O)Cc1ccc(Cl)cc1NCc1cccc(F)c1F
Percent Effect (30.3 µM, […]): 15.72%

CS(=O)(=O)Cc1ccc(Cl)cc1NCc1ccccc1F
Percent Effect (30.3 µM, […]): 17.75%

CS(=O)(=O)Cc1ccccc1NCc1cc(Cl)ccc1Cl
Percent Effect (30.3 µM, […]): 50.41%

CC(O)CN1CCN(C(=O)c2ccc(N(C)C)nc2)CC1 (centres undefined)
Percent Effect (30 µM, 30.03 µM): 21.97%

Cn1ncc(C(=O)N2CCCC(n3cccn3)C2)c1C1CC1 (centres undefined)
Percent Effect (30 µM, 30.03 µM): -6.982%

COc1ncccc1NC(=O)N(Cc1ccc(C)o1)C1CC1
Percent Effect (30 µM, 30.03 µM): 53.3%

CCN(C(=O)Nc1cccnc1OC)C1CC1
Percent Effect (30 µM, 30.03 µM): 22.39%

COc1ncccc1NC(=O)N(Cc1ccco1)C1CC1
Percent Effect (30 µM): 6.992%

O=C1CCc2cc(OCCN3CCc4cncnc4C3)ccc2N1
Percent Effect (30.3 µM, […]): 41.19%

OCc1c(Cl)ncn1-c1ccc(F)cc1
Percent Effect (30.3 µM, […]): 25.45%

COc1cccc(OC)c1C(=O)N1C[C@@H](CN(C)C)[C@@H](CO)C1
Percent Effect (30.3 µM, […]): -22.82%

Cc1cc(Nc2ncccn2)nc(C2CCCN(CCO)C2)n1 (centres undefined)
Percent Effect (30.3 µM, […]): 24.35%

CN(C)c1ccc(C(=O)N2CCC(c3cc4ncccc4[nH]3)CC2)cc1
Percent Effect (30.3 µM, […]): -1.505%

Cn1ccnc1CN1CCC(F)(F)C2(CCN(c3cnccn3)C2)C1.O=C(O)C(F)(F)F (centres undefined)
Percent Effect (30.3 µM, […]): -10.04%

COc1ccccc1N1CC(NC(=O)c2cc(C(C)C)nn2C)CC1=O (centres undefined)
Percent Effect (30.3 µM, […]): 57.19%

Cc1ccc(SCCCNC(=O)c2cn([C@H]3CC[C@@H](N)CC3)nn2)cc1
Percent Effect (30.3 µM, […]): 94.34%

C[C@@H]1CN(Cc2nc(Cc3ccccc3F)no2)C[C@H](C)O1
Percent Effect (30.3 µM, […]): 14.95%

Cc1cc(OCCC(=O)NCc2ccc(F)cc2)nnc1C
Percent Effect (30.3 µM, […]): -17.71%

Cc1sc2c(C3CCCNC3)nc(Nc3cccc(F)c3)n2c1C.Cl (centres undefined)
Percent Effect (30.3 µM, […]): 8.436%

CN(C)C[C@@H]1CN(Cc2ccccc2C#N)C[C@@H]1CO
Percent Effect (30.3 µM, […]): -11.66%

Cc1nc(CN2CCCC(NCCOc3ccccc3)C2)no1 (centres undefined)
Percent Effect (30 µM, 30.03 µM): 33.1%

Cc1nc(N)cc(N2CCCC(COc3cccc(F)c3)C2)n1 (centres undefined)
Percent Effect (30.3 µM, […]): 87.26%

O=C(O)C(F)(F)F.O=C(O)C(F)(F)F.O=C(c1cccnc1)N1CCC[C@]2(C[C@H](Oc3ncccc3F)CO2)C1
Percent Effect (30.3 µM, […]): 55.01%

O=C1CO[C@H]2CN(Cc3ccc(F)c(F)c3)C[C@H]2N1
Percent Effect (30.3 µM, […]): 13.71%

O=C(O)C(F)(F)F.O=S(=O)(c1ccccc1)N1CCC2(CCCN2Cc2cccc(Cl)c2)C1 (centres undefined)
Percent Effect (30.3 µM, […]): 27.63%

CCCC(=O)Nc1ccc(CC(=O)N(C)CCc2cn[nH]c2)cc1
Percent Effect (30.3 µM, […]): 12.21%

Fc1cccc(-c2cccc(N3CCC(NC4CCCOC4)CC3)c2)c1 (centres undefined)
Percent Effect (30.3 µM, […]): 98.85%

O=C(Cn1ccc2ccc(Br)cc21)NC[C@@H]1CCCN2CCCC[C@H]12
Percent Effect (30 µM, 30.03 µM): -30.69%

COCCN1CCCCC12CC(=O)N(c1cccc(C#N)c1)C2.O=C(O)C(F)(F)F (centres undefined)
Percent Effect (30.3 µM, […]): 50.28%

O=C(CN(Cc1cccc(F)c1)CC1CCCO1)N1CCCC1 (centres undefined)
Percent Effect (30.3 µM, […]): -8.596%

O=C(c1cc(-c2cn[nH]c2)nc2cc(F)ccc12)N1CCS(=O)(=O)CC1
Percent Effect (30.3 µM, […]): 4.667%

Cc1nc(-c2cccc(N3CCC(N[C@@H]4CCOC4)CC3)c2)cs1
Percent Effect (30.3 µM, […]): -5.486%

Cc1ccc(O)c(CNC2CCc3nc(C(C)C)nn3C2)n1 (centres undefined)
Percent Effect (30 µM, 30.03 µM): 0.7212%

Cc1c(-c2c(-c3ccccc3)ncn2[C@H](CO)C(=O)O)cnn1C
Percent Effect (30.3 µM, […]): 25.35%

CNC(=O)C1Cc2ccccc2CN1CCC#N (centres undefined)
Percent Effect (30.3 µM, […]): 1.919%

Cc1c(C)n(Cc2ccncc2)c2nc3c(c(N)c12)CCCCCC3
Percent Effect (30.3 µM, […]): 6.52%

CC(Cc1cccc(F)c1)C(=O)NS(=O)(=O)c1ccc(F)cc1 (centres undefined)
Percent Effect (30.3 µM, […]): 5.076%

CC(CN1CCOCC1)NC(=O)c1cccc2cn[nH]c12 (centres undefined)
Percent Effect (30.3 µM, […]): 18.62%

CN(C)C(=O)c1cc2ncc(C(=O)NC3CCCC3)cc2n1C
Percent Effect (30.3 µM, […]): -2.053%

Cc1ncccc1CNC1CCCN(Cc2noc(C3CC3)n2)C1 (centres undefined)
Percent Effect (30 µM): 51.55%

Cc1ccsc1CNC1CCCN(Cc2noc(C3CC3)n2)C1 (centres undefined)
Percent Effect (30 µM): 29.68%

Cc1ccc(CNC2CCCN(Cc3noc(C4CC4)n3)C2)s1 (centres undefined)
Percent Effect (30 µM): 1.737%

CCc1cc(N2CCC(NCc3ccc(C)o3)CC2)ncn1
Percent Effect (30.3 µM, […]): 57.16%

Cc1ccc(N2CCCC(NCc3ccc(C)o3)C2)nn1 (centres undefined)
Percent Effect (30 µM, 30.03 µM): 1.465%

CCc1cc(N2CCC(Nc3ccc(Cl)cn3)CC2)ncn1
Percent Effect (30.3 µM, […]): 39.5%

COc1c(CNCCNC(=O)c2ccccc2)c(C)nn1C.Cl
Percent Effect (30 µM): 37.81%

Cc1nc(C)n(CC2CCCCN2CCOc2cccc(C#N)c2)n1 (centres undefined)
Percent Effect (30 µM): 14.77%

Cc1noc(C(C)N2CCN(c3ncnc4ccccc34)CC2)n1 (centres undefined)
Percent Effect (30.3 µM, […]): -13.38%

Cc1noc(C(C)N2CCN(c3ncnc4sccc34)CC2)n1 (centres undefined)
Percent Effect (30.3 µM, […]): 61.64%

CCc1noc(C(C)N2CCN(c3ncnc4sccc34)CC2)n1 (centres undefined)
Percent Effect (30.3 µM, […]): 17.92%

Cc1cnn(C2CCCN(C(=O)c3cc[nH]n3)C2)c1 (centres undefined)
Percent Effect (30.3 µM, […]): 9.905%

CCC(CN1CCCC1)NC(=O)C1(c2cccc(F)c2)CC1.O=C(O)CC(O)(CC(=O)O)C(=O)O (centres undefined)
Percent Effect (30.3 µM, […]): 43.99%

CCC(CN1CCCC1)NC(=O)C1(c2ccc(F)cc2)CC1 (centres undefined)
Percent Effect (30.3 µM, […]): 52.84%

CCC(CN1CCCCC1)NC(=O)C1(c2ccc(F)cc2)CC1.O=C(O)CC(O)(CC(=O)O)C(=O)O (centres undefined)
Percent Effect (30.3 µM, […]): 18.07%

COCCCN1CCCN(C(C)c2nc(C3CC3)no2)CC1 (centres undefined)
Percent Effect (30 µM, 30.03 µM): 35.53%

CCOc1ccc(C(=O)N(C)Cc2nccn2CC(F)(F)F)cc1
Percent Effect (30.3 µM, […]): 3.454%

CCC(C)c1ccc(NC(=O)C2CCN(C(=O)N(C)C)CC2)cc1 (centres undefined)
Percent Effect (30.3 µM, […]): 18.48%

CCOc1ccnc(N2CCN(C(=O)c3ccncc3)CC2)n1
Percent Effect (30 µM): -11.04%

Cn1cc(CN2CCC3(CC2)CC(c2ccncc2)C(=O)N3)cn1.O=C(O)C(F)(F)F.O=C(O)C(F)(F)F (centres undefined)
Percent Effect (30 µM, 30.03 µM): 3.212%

Cc1nc[nH]c1CN1CCC(C2CCN(CCc3ccccc3)C2)CC1 (centres undefined)
Percent Effect (30.3 µM, […]): 22.99%

CN(Cc1cccc(O)c1)CC1CCCN(CCc2ccc(Cl)cc2)C1 (centres undefined)
Percent Effect (30 µM, 30.03 µM): 95.8%

Cc1nc(C)n(CC2CCCN(CCc3ccncc3)C2)n1 (centres undefined)
Percent Effect (30 µM, 30.03 µM): 27.42%

COc1ccc(CCN2CCCC(CN(C)Cc3[nH]cnc3C)C2)cc1 (centres undefined)
Percent Effect (30.3 µM, […]): -2.681%

COc1ccccc1CCN1CCCC(CN(C)Cc2cc(C)n[nH]2)C1 (centres undefined)
Percent Effect (30.3 µM, […]): 19.41%

CCN(CC1CCCN(CCc2cccc(OC)c2)C1)C(=O)CN(C)C (centres undefined)
Percent Effect (30.3 µM, […]): 48.28%

Cc1cc(CN2CCC(C3CCN(CCc4ccccc4)C3)CC2)[nH]n1 (centres undefined)
Percent Effect (30.3 µM, […]): 16.23%

Cc1nc[nH]c1CN(C)CC1CCCN(CCc2ccc(Cl)cc2)C1 (centres undefined)
Percent Effect (30 µM, 30.03 µM): 95.69%
